A selection: hits, their analogues and other compounds. The true share with any hit is near 2.5%.
ULK1 primary: blocks human autophagy kinase ULK1. inhibition, % at 5.96 µM. AID 1259251. 30,000 tested, 1.9% active. AlphaScreen Atg13 phosphorylation by ULK1, luminescence. O75385; in the data active means inhibition above about 43%;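 further: 0% = median of compound wells and 100% = no enzyme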
ASK1 primary: inhibitors of human ASK1 kinase. 22,000 tested, 0.99% active. AlphaScreen MKK6 phosphorylation by ASK1, luminescence. Q99683. AID 1159602. inhibition, % at 7.44 µM; in the data active means inhibition above about 35%;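 further: 0% = median of compound wells and 100% = no enzyme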
Target sequence (Q99683 whole entry, looked up): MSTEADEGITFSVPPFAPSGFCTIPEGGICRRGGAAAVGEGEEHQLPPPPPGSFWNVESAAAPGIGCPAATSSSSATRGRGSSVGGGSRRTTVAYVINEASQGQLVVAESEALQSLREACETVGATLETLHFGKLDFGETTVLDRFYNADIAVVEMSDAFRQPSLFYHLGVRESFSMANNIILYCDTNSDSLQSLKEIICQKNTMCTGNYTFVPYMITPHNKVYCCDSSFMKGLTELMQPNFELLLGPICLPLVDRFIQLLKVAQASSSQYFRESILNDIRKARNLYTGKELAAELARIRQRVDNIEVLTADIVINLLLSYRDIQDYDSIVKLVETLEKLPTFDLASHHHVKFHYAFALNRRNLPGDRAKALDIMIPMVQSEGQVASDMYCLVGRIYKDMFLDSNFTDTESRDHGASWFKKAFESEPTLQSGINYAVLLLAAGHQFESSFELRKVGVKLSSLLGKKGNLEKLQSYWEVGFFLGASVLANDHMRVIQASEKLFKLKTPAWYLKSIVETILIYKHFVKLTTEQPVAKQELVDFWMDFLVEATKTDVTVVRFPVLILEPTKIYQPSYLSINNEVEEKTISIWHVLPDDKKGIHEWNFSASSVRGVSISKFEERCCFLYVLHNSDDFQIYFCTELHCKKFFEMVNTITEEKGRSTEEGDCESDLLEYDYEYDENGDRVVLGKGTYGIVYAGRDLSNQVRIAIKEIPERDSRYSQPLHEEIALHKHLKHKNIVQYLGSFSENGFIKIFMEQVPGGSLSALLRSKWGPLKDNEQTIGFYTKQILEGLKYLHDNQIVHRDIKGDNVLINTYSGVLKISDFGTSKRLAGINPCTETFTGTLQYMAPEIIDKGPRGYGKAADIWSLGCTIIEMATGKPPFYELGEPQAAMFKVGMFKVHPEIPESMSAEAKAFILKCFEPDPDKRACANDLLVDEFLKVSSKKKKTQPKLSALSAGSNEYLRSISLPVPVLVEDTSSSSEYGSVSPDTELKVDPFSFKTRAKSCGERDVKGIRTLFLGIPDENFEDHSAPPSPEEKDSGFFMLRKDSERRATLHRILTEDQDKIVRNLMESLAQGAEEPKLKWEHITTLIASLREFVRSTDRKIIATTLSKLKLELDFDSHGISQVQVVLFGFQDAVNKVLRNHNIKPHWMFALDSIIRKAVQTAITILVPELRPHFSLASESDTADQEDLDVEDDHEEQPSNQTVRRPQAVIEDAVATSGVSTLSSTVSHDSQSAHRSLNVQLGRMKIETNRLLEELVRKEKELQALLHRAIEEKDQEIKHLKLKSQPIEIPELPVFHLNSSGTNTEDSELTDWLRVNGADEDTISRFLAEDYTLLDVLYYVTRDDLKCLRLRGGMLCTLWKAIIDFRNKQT
The depositor's hits bear a star.

Results for C=C1c2cccc(O)c2C(O)=C2C(=O)[C@]3(O)C(O)=C(C(N)=O)C(=O)[C@@H](N(C)C)[C@@H]3[C@@H](O)[C@H]12 ?
ULK1 primary: 64*

Results for Cc1ccc(-c2ncn(-c3ccc(Nc4nccc(-c5cc(F)cc(N(C)C)c5)n4)cc3)n2)cn1 ?
ULK1 primary: -25; ASK1 primary: -15

How did CC[C@@H](C(=O)[C@@H](C)[C@@H](O)[C@H](C)[C@@H]1O[C@@H]([C@@H](CC)C(=O)O)CC[C@@H]1C)[C@H]1O[C@]2(C=C[C@@H](O)[C@]3(CC[C@@](C)([C@H]4CC[C@](O)(CC)[C@H](C)O4)O3)O2)[C@H](C)C[C@@H]1C do in these assays?
ULK1 primary: -4

Results for CC(=O)Nc1ccc(NC(=O)c2cccc(-c3ccc(C(=O)NC4CC4)cc3)c2)cc1 ?
ULK1 primary: 47*; ASK1 primary: 9

How did N[C@H](C(=O)O)[C@H](O)c1ccc(O)c(O)c1 do in these assays?
ULK1 primary: 89*

How did CS(=O)(=O)Nc1ccc(-c2ccnc(Nc3ccc(-n4ccnn4)cc3)n2)cc1 do in these assays?
ULK1 primary: 66*; ASK1 primary: -28

Results for O=C1CCCN1CCCNc1nc(N2CCN(Cc3ccc4c(c3)OCO4)CC2)nc2c1ncn2Cc1ccc(C(F)(F)F)cc1 ?
ULK1 primary: -41; ASK1 primary: 16

What do the screens show for `C=CCN1CCC2(CC1)CN(C(=O)c1ccc(Br)o1)c1ccccc12`?
ULK1 primary: 4; ASK1 primary: -9

How did NS(=O)(=O)c1ccc(-c2cc(-c3ccccc3)c(=O)[nH]n2)cc1 do in these assays?
ULK1 primary: -2; ASK1 primary: -21

What do the screens show for `COc1ccc2c(c1)CC(C(=O)Nc1ccc(-c3cn[nH]c3)cc1OCCC(C)C)CO2` (stereo not given)?
ULK1 primary: 9; ASK1 primary: 31

Results for Cc1cnc(Nc2ccc(-n3ccnc3)cc2)nc1NC1CC1 ?
ULK1 primary: 52*; ASK1 primary: 9

What do the screens show for `NC(=O)c1ccc(NC(=O)c2cc([N+](=O)[O-])cc([N+](=O)[O-])c2)cc1`?
ULK1 primary: 5

Results for CN(C)CCNC(=O)c1ccc2c(c1)CC(c1nc3ncc(-c4ccnc(N)n4)cc3[nH]1)CO2 (stereo not given) ?
ULK1 primary: 6; ASK1 primary: 11

How did Cn1cc(-c2cc(Nc3ccc(N4CCOCC4)cc3)ncc2Cl)cn1 do in these assays?
ULK1 primary: 61*; ASK1 primary: -1

What do the screens show for `c1cn(-c2ccc(Nc3nc(NC4CC4)c4ncn(-c5ccsc5)c4n3)cc2)cn1`?
ULK1 primary: 53*; ASK1 primary: 14

What do the screens show for `COc1ccc(CCNc2cc(C)nc(N3CCN(Cc4ccc5c(c4)OCO5)CC3)n2)cc1`?
ULK1 primary: -27; ASK1 primary: 15

What do the screens show for `CCN(CC)C(=O)C1CCCN(c2nc(NCc3cccnc3)c3cc(OC)c(OC)cc3n2)C1` (stereo not given)?
ULK1 primary: 9; ASK1 primary: 2

Results for OCc1ccccc1Nc1ccnc(Nc2ccc(N3CCOCC3)cc2)c1 ?
ULK1 primary: 6; ASK1 primary: -3

How did O=C(OC[C@H]1O[C@H](OC(=O)c2cc(O)c(O)c(OC(=O)c3cc(O)c(O)c(O)c3)c2)[C@H](OC(=O)c2cc(O)c(O)c(OC(=O)c3cc(O)c(O)c(O)c3)c2)[C@@H](OC(=O)c2cc(O)c(O)c(OC(=O)c3cc(O)c(O)c(O)c3)c2)[C@@H]1OC(=O)c1cc(O)c(O)c(OC(=O)c2cc(O)c(O)c(O)c2)c1)c1cc(O)c(O)c(OC(=O)c2cc(O)c(O)c(O)c2)c1 do in these assays?
ULK1 primary: 86*

What do the screens show for `O=C(NCc1ccccc1)c1cccc(Nc2ccc(-n3ccnc3)cc2)c1`?
ULK1 primary: -3; ASK1 primary: 10

Results for O=C(NC1CC1)c1ccc(-c2ncc(C(=O)NCCN3CCOCC3)s2)cc1 ?
ULK1 primary: 2; ASK1 primary: -2

What do the screens show for `Cc1nc(Nc2ccccc2)cc(-c2cncc(-c3ccc(F)cc3)c2)n1`?
ULK1 primary: -1

Results for O=S(=O)(NCc1ccccc1)c1ccc(-c2ncnc3[nH]ccc23)cc1 ?
ULK1 primary: 45*; ASK1 primary: 1

How did N#Cc1cc(-c2ccnc(Nc3ccc(-n4cnc(N5CCOCC5)n4)cc3)n2)cc(N2CCCC(O)C2)c1 (stereo not given) do in these assays?
ULK1 primary: 6; ASK1 primary: 14

Results for COc1ccc(-c2cnc(N3CCc4ccccc4C3)nc2)cc1 ?
ULK1 primary: -1

What do the screens show for `CC(C)N(CCNc1nc(Nc2ccc3ncccc3c2)nc2nc[nH]c12)C(C)C`?
ULK1 primary: 17; ASK1 primary: 7

Results for Cn1cc(-c2ccc3cnc(Nc4ccc(N5CCOCC5)cc4)nc3c2)cn1 ?
ULK1 primary: 84*; ASK1 primary: 19

Results for Cn1cc(-c2ccc3cnc(Nc4ccc(-n5cnc(N6CCCC(O)C6)n5)cc4)nc3c2)cn1 (stereo not given) ?
ULK1 primary: 79*; ASK1 primary: 6

How did CNC(=O)c1cnccc1Nc1cc(Nc2ccc3c(c2)CC(=O)N3)ncc1C(F)(F)F do in these assays?
ULK1 primary: 19; ASK1 primary: -1

Results for CN1CCN(C(=O)c2ccc(-c3nc(NC4CCN(Cc5ccccc5)CC4)c4ncn(Cc5ccc(C(F)(F)F)cc5)c4n3)cc2)CC1 ?
ULK1 primary: 3; ASK1 primary: 5

What do the screens show for `CC(=O)Nc1ccc(Nc2nc(-c3cccc(N)c3)nc3c2ncn3-c2ccsc2)cc1`?
ULK1 primary: -5; ASK1 primary: 6

How did CCC(=N)c1ccc(OC)c2cccc(NC)c12 do in these assays?
ULK1 primary: 64*

What do the screens show for `C=CCOCCOc1cc(-c2cn[nH]c2)ccc1NC(=O)C1COc2ccc(OC)cc2C1` (stereo not given)?
ULK1 primary: 18; ASK1 primary: 69*

How did COc1cc(Nc2nc(NCCc3ccc(O)cc3)c3[nH]cnc3n2)cc(OC)c1OC do in these assays?
ULK1 primary: 75*; ASK1 primary: -18

Results for Cc1ncn(-c2ccc(Nc3ncc(Cl)c(-c4cnn(C)c4)n3)cc2)n1 ?
ULK1 primary: 66*; ASK1 primary: -78

What do the screens show for `c1ccc(Nc2ccnc(-c3csc4ccccc34)n2)cc1`?
ULK1 primary: -17; ASK1 primary: -7

Results for Cc1ccc(-c2ncn(-c3ccc(Nc4ncc5ccc(-c6cnn(C)c6)cc5n4)cc3)n2)cn1 ?
ULK1 primary: 1; ASK1 primary: 17

Results for CC(O)c1ccc(Nc2nccc(-c3ccc(NS(C)(=O)=O)cc3)n2)cc1 (stereo not given) ?
ULK1 primary: 69*; ASK1 primary: -7

Results for N#Cc1cc(-c2ccnc(Nc3ccc(-n4cnc(C(F)(F)F)n4)cc3)n2)ccc1N1CCC(O)CC1 ?
ULK1 primary: 1; ASK1 primary: 6

How did O=C(NC1CC1)C1CCN(c2ccc(Cl)nn2)CC1 do in these assays?
ULK1 primary: -11; ASK1 primary: -4

How did COc1cc(NC(=O)C2CC(=O)c3ccccc3C2)ccc1-c1cn[nH]c1 (stereo not given) do in these assays?
ULK1 primary: -11; ASK1 primary: -7

Results for O=C(C(O)c1ccc(Cl)cc1)N1CCCC(Nc2ccc3[nH]ncc3c2)C1 (stereo not given) ?
ULK1 primary: 0; ASK1 primary: 6

Results for COc1cc2nc(N3CCCC3CO)nc(Nc3ccc4c(c3)OCO4)c2cc1OC (stereo not given) ?
ULK1 primary: 4; ASK1 primary: 12

Results for CCCNc1cc(C)nc(N2CCN(Cc3ccc4c(c3)OCO4)CC2)n1 ?
ULK1 primary: 11; ASK1 primary: 11

How did CC(=O)c1cccc(-c2cccc(C(=O)NCCN3CCOCC3)n2)c1 do in these assays?
ULK1 primary: -9; ASK1 primary: -28

How did O=C(Nc1cc(NCc2ccccc2)ncn1)C1CCCNC1 (stereo not given) do in these assays?
ULK1 primary: 0; ASK1 primary: -8

Results for COc1ccc(-c2ncc(C)c(Nc3ccc(N4CCOCC4)cc3)n2)cc1 ?
ULK1 primary: 4; ASK1 primary: 9

How did CS(=O)(=O)c1ccc(NCCc2ccccc2)cc1 do in these assays?
ULK1 primary: 68*

What do the screens show for `O=C(NC1CC1)c1cccc(Nc2ccc(-n3ccnc3)cc2)c1`?
ULK1 primary: 0; ASK1 primary: 1
